# CYP2C19 activ: cytochrome P450 2C19 (human) activation; P33261; recombinant CYP2C19, luciferin-H EGE luminescence; active compounds read high; 0 = fully inhibited enzyme, 1 = untreated enzyme; activation factor at 5 µM; 96,000 tested, under 10 active; AID 1025;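 active = activation factor of at least 2 at 5 µM in the primary screen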;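 note: 0 = wells with 2.5 mM tranylcypromine and 1 = vehicle-only wells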
# CD11b adhes inh: CD11b/CD18-fibrinogen binding inhibition; AID 1497; 0.54% of 93,000 active; P05107+P11215; inhibition, % at 10 µM; K562 CD11b/CD18 adhesion to fibrinogen, ATPlite luminescence; Mn2+ added to activate the integrin;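 active = primary inhibition of 50% or more at 10 µM, then 40% or more on retest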
# Target sequence (P05107 whole entry, looked up, other chains not shown): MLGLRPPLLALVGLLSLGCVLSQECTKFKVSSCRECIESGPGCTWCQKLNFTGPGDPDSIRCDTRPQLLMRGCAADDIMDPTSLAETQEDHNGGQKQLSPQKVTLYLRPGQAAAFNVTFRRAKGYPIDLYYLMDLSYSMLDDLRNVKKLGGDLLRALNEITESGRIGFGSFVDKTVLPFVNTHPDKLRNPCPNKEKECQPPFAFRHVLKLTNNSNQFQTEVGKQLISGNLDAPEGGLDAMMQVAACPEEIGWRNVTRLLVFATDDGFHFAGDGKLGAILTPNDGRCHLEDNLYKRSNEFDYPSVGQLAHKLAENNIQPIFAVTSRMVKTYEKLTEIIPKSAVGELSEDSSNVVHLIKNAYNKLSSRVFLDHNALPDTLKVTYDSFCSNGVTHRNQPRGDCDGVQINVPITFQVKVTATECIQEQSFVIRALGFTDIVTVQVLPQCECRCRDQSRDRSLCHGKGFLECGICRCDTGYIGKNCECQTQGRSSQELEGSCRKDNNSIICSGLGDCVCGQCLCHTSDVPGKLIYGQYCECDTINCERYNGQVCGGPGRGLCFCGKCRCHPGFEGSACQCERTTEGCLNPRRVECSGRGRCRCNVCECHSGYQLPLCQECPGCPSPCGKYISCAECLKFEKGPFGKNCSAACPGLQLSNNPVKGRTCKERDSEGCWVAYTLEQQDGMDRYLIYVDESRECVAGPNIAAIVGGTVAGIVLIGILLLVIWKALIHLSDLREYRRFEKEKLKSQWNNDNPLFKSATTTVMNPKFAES
# CYP2C19 inhib: human CYP2C19 inhibition. P33261. CYP2C19 Supersomes, luciferin-H EGE luminescence, 30 min. inhibition, % at 5 µM. 21% of 96,000 active. AID 778;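 active = CYP2C19 inhibition above a set limit at 5 µM in the primary screen, cut at about 50% in these data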;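 note: plate controls were negative control wells for no effect and 2.5 mM tranylcypromine positive control for full effect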
# Mac1 fbg enh: enhancers of human CD11b/CD18 binding to fibrinogen. P05107+P11215. K562 CD11b/CD18 adhesion to fibrinogen, ATPlite luminescence. activation, % at 10 µM. 0.07% of 93,000 active. AID 1499;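 active = 10 µM primary screen giving 50% or more activity, confirmed by 40% or more on retest at that dose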
# CYP2C9 activ: activators of human CYP2C9. activation factor at 5 µM. 1.4% of 96,000 active. P11712. AID 1024. recombinant CYP2C9, luciferin-H conversion, luminescence; active compounds read high; factor 1 = untreated enzyme, 0 = blocked;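 active = activation factor of 2 or more for CYP2C9 at a 5 µM dose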;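 note: 0 = sulfaphenazole-blocked wells and 1 = vehicle-only wells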
# CYP2C9 inh: inhibitors of human CYP2C9. P11712. CYP2C9 Supersomes, luciferin-H conversion, luminescence. inhibition, % at 5 µM. 20% of 96,000 active. AID 777;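 active = blocking of liver enzyme CYP2C9 beyond about 50% at 5 µM, limit read from the data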
# * = called active by the depositor; . = not tested or not shown. Only some compounds are listed: those with a hit (about 28% of all), similar ones and a draw of the others.
SMILES,CYP2C19 activ,CD11b adhes inh,CYP2C19 inhib,Mac1 fbg enh,CYP2C9 activ,CYP2C9 inh
COC(=O)c1cc(Br)c(=O)n(-c2ccccn2)c1,1,-6.8,-4.5,-0.5,1,-1.6
O=C(NCCN1CCOCC1)c1ccc2ccccc2c1,0.5,-10.9,45.4,-6.2,1,2.4
Cc1ccc(-c2noc(CSc3nnc(Cc4ccccc4)n3-c3cccc(C)c3)n2)cc1,0.2,65.4,82.4*,-7.7,0.5,45.3
O=C(O)CSc1nnc(-c2ccccc2)o1,0.9,3.6,9.6,-3.2,0.9,11.9
COc1cc(/C=C/C(=O)NNc2c(F)c(F)cc(F)c2F)ccc1OC(F)F,0.3,2.6,72.8*,-1.1,0.9,8.2
COCCN(Cc1cc2cccc(C)c2[nH]c1=O)C(=O)c1ccccc1,0.6,8.1,42.8,0.7,0.8,17.6
Cc1ccc(C(=O)CC2(O)C(=O)N(CCc3ccccc3)c3ccc(Br)cc32)o1 (stereo unspecified),0,.,97.9*,3.1,0.1,93.3*
CCOC(=O)c1c2ccc(OCC(=O)N/N=C/c3ccccc3C(F)(F)F)cc2n2ccccc12,0.8,-0.3,16.5,3.3,0.4,58.7*
COc1cccc(-c2cc3nc(-c4ccccc4)cc(N4CCC5(CC4)OCCO5)n3n2)c1,0.7,.,34.5,.,0.4,55.4*
O=C(CSc1nnnn1-c1ccccc1)CC(=O)Nc1ccc(Cl)cc1,0.9,35.5,13.5,3.1,2.4*,-140.5
Cc1ccc(C)c(N2CCN(c3nnnn3-c3ccccc3)CC2)c1,0,8.6,98.9*,0.1,0.1,91.1*
O=C(Nc1ccc(Cl)cc1)OCc1cc(-c2ccccc2Cl)on1,0.9,.,10.4,.,1,-0.5
Cn1c2ccccc2c2cc(C(=O)N3CCOCC3)sc21,0.8,.,23.8,.,2.5*,-148.5
CC(C)C(NC(=O)OC(C)(C)C)C(=O)N1CCCC1C(=O)NC(Cc1ccccc1)C(N)=O (stereo unspecified),1.2,.,-20.7,.,1.2,-20.0
CCOC(=O)N1CCN(C(=O)c2ccc3nc(N4CCCCC4)sc3c2)CC1,0.8,.,21.5,.,0.8,15.0
O=C(Nc1c(C(=O)NCc2ccco2)cnn1-c1ccccc1)c1cccc(F)c1,0.3,-9.1,67.1*,-1.9,0.1,87.4*
O=C(Nc1ccc(OC(=O)c2ccncc2)cc1)c1ccncc1,0.9,.,7.0,.,0.7,33.8
C/C(=N\NC(=O)CC1N=C(Cc2ccccc2)NNC1=O)c1ccc(Cl)cc1Cl (stereo unspecified),0.8,9.2,19.1,7.1,0.8,24.0
CC1(C)NC(=O)N(CC(O)CN2CCCC2)C1=O (stereo unspecified),1.1,-19.1,-6.3,0.3,1.1,-10.1
COc1ccc(C2CC(c3cccs3)=NN2C(=O)CSC2=NN3CCCC(=O)N=C3S2)cc1 (stereo unspecified),1,6.9,3.4,-0.6,0.7,25.1
CCC(C)C(NC(=O)c1ccccc1NC(=O)c1ccc(OC)cc1)C(=O)NCc1ccco1 (stereo unspecified),0.2,6.2,76.1*,24.3,0.1,89.0*
CCOC(=O)C1CCN(C(=O)Nc2ccc(OC)c(OC)c2)CC1,0.9,-34.6,5.4,-3.2,1.1,-11.5
CCC(OC(=O)c1cc2sccc2n1C)C(=O)NCc1ccco1 (stereo unspecified),0.5,-12.1,53.9*,-0.4,0.3,71.9*
COc1ccc(CNC(C)C2COc3ccccc3O2)c(OC)c1 (stereo unspecified),0.1,6.0,87.0*,0.8,0.9,12.8
CCOC(=O)C1CCCN(C(=O)c2cc(Nc3ccc(OC)cc3)nc3ccccc23)C1 (stereo unspecified),0.8,16.3,19.5,0.9,0.2,76.8*
SMILES,CYP2C19 activ,CD11b adhes inh,CYP2C19 inhib,Mac1 fbg enh,CYP2C9 activ,CYP2C9 inh
CCN(CC)c1ccc(C(=O)N/N=C(\C)c2ccc(OC)c(OC)c2)cc1,.,8.3,.,7.4,.,.
O=C(COc1ccc(F)cc1)NCC1CCCO1 (stereo unspecified),1.2,-6.0,-15.6,-3.8,1.3,-31.5
Cc1cc(C)cc(CC(Cc2nc3ccccc3[nH]2)c2nc3ccccc3[nH]2)c1 (stereo unspecified),0,93.0,97.0*,-10.5,0.2,77.0*
O=C(Cc1csc(Nc2nc(=S)[nH]c3ccccc23)n1)NCc1ccccc1Cl,0.7,.,34.8,.,0.2,82.6*
CSCC[C@H](NC(=O)C1CCN(S(=O)(=O)c2ccc(C)cc2)CC1)C(=O)NCc1ccco1,1.1,1.9,-5.9,-0.3,1,-1.2
COCCNC(=O)c1c(CSc2ccc(F)cc2)noc1C(=O)NCc1ccccc1,0.9,-7.5,12.6,0.5,0.9,5.6
CCCc1nc2c(nnn2Cc2ccccc2F)c(=O)[nH]1,0.1,-7.9,89.2*,-3.1,1.5,-52.5
Cc1cc(NC(=O)c2c(F)cccc2F)n(-c2nc3ccccc3[nH]2)n1,0.7,.,28.6,.,0.5,51.5*
c1ccc(N2CCN(c3cnc4ccccc4n3)CC2)cc1,0.5,22.9,51.2*,0.4,1,4.6
CC1CCN(S(=O)(=O)c2cn(CC(=O)N3CCN(C)CC3)c(=O)c3ccccc23)CC1,0.9,23.9,14.9,1.6,0.7,31.3
COC(=O)c1[nH]c2ccc(C)cc2c1NC(=O)CN1CCN(c2ccccc2)CC1,0.1,49.2,89.6*,-0.5,0.2,75.4*
O=C1c2ccccc2C(=O)C12Cc1ccccc1N1CCN(c3ccccc3)CC12 (stereo unspecified),0.4,1.5,55.8*,-0.6,0.2,76.0*
Brc1ccc(OCc2ccccc2)c(CNCc2ccncc2)c1,0,.,99.4*,.,0.2,84.3*
O=C(NC(c1ccccc1)c1c(O)ccc2ccccc12)c1ccccc1Cl (stereo unspecified),0.2,.,75.8*,.,0.1,93.1*
CCOC(=O)c1sc(NC(=O)CSc2n[nH]c(-c3ccncc3)n2)c(C#N)c1C,1,38.3,3.5,-4.0,0.5,50.6*
O=S(=O)(Nc1ccc2c(c1)OCCO2)c1ccc2oc3ccccc3c2c1,0,100.8,99.5*,-11.3,0,97.8*
Cn1nc(C(F)(F)F)c(/C=N/OC(=O)c2ccccc2Cl)c1SCc1ccc(Cl)cc1,0.5,.,54.4*,.,0.2,76.8*
Cc1sc2ncnc(Oc3ccc(-n4ccnc4)cc3)c2c1C,0,-1.9,100.4*,-1.5,0,98.6*
C=CCNC(=S)Nc1sc2c(c1C(=O)OCC)CC(C(C)C)OC2 (stereo unspecified),0.8,11.5,15.3,-4.1,0.9,8.8
CCCOC(=O)CSC1=C(C#N)C(c2ccccc2OC)C(C#N)C(=O)N1 (stereo unspecified),0.6,-7.1,37.7,-1.6,0.6,41.7
O=C(C1CCN(S(=O)(=O)N2CCCC2)CC1)N1CCCCC1,1,4.4,-4.9,-5.0,1.3,-30.1

# Source: PubChem BioAssay (Sanford-Burnham Center for Chemical Genomics)
